A selection: hits, their analogues and other compounds. The true share with any hit is near 3.4%.
HGIII-sPLA2 inh – Blocks human group III sPLA2 activity. QFRET BODIPY PC-A2 liposome hydrolysis, fluorescence. inhibition, % at 12.2 µM. hit rate 0.56% among 370,000. AID 743126;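 active = inhibition above mean plus 3 SD of compounds lying within the high and low control bounds, cut at about 19% in these data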
Target sequence (Q9NZ20 whole entry, looked up): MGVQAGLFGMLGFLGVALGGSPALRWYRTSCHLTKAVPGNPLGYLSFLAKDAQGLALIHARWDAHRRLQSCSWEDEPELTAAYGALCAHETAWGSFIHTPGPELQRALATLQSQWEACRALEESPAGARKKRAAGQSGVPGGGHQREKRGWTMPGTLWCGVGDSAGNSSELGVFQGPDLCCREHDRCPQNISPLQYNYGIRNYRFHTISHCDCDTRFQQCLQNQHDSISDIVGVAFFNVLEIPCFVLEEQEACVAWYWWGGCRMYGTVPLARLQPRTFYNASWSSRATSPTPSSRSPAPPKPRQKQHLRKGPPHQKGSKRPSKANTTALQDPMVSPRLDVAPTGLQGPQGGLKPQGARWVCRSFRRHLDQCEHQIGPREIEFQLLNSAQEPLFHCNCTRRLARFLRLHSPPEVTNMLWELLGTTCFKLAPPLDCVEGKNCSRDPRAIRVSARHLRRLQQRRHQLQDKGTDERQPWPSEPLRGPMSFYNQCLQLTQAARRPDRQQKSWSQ
proKLK7 act – activators of human kallikrein-7 zymogen | hit rate 0.9% among 370,000 | P49862 | purified proKLK7, EDANS-DABCYL substrate fluorescence; 100% is mature enzyme control, 0% vehicle | AID 652039 | activation, % at 7 µM;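 active = activation above the mean of all tested compounds plus 3 SD, computed per campaign excluding outliers beyond control limits, cut at about 13% in these data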
ADAM10 inh – inhibitors of human ADAM10; recombinant ADAM10, EDANS/DABCYL FRET peptide cleavage, 3 h; O14672; hit rate 0.62% among 370,000; inhibition, % at 7 µM; AID 720582;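 active = inhibition above a per-campaign cutoff equal to the mean of compounds falling between control-based bounds plus 3 SD, cut at about 20% in these data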
ADAM17 inh – inhibitors of human ADAM17. P78536. recombinant ADAM17, EDANS/DABCYL FRET peptide cleavage. inhibition, % at 6.95 µM. hit rate 0.83% among 370,000;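 active = inhibition above the mean of compounds lying between control limits plus 3 SD, set per campaign, cut at about 8.5% in these data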
PLCb3 inh – PLC-beta3 (human) inhibition, primary screen; Purified PLC-beta3, fluorogenic substrate, fluorescence; inhibition, % at 12.2 µM; hit rate 0.18% among 370,000; AID 720704; in the data active = inhibition above about 11%
PLC-gamma1 inh – PLC-gamma1 (human) inhibition, primary screen. purified PLC-gamma1, fluorogenic substrate, fluorescence. hit rate 0.84% among 370,000. inhibition, % at 12.2 µM. P19174; in the data active = inhibition above about 9.5%
proKLK7 act conf – proKLK7 activation, confirmation; shares compounds with proKLK7 act; purified proKLK7, EDANS-DABCYL substrate fluorescence; scaled: vehicle 0, mature enzyme 100; activation, % at 7 µM; hit rate 68% among 3,200; AID 686949;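 active = activation, as change over the incubation, above the mean of all tested compounds plus 3 SD, cut at about 13% in these data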
EDANS interfere – fluorescence interference counter-screen for KLK7 activators | shares compounds with proKLK7 act | EDANS-DABCYL substrate fluorescence interference, no enzyme, 4 h; solvent 0%, active enzyme control 100% | activation, % at 7 µM | hit rate 80% among 3,200 | AID 686952;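 active = activation above the all-compound mean plus 3 SD, ignoring values outside control-based bounds, cut at about 4.8% in these data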;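 also: value is the 4 h activation minus the activation read at time zero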
EDANS interf – EDANS fluorescence interference in dose response, no enzyme; hit rate 20% among 250; AID 720493; EDANS-DABCYL peptide fluorescence interference; EC50, µM; shares compounds with proKLK7 act;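 active = compounds that raise the fluorescence signal in this interference counterscreen, with EC50 at or below 10 µM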;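 also: intact quenched peptide substrate alone read at 355 nm excitation and 520 nm emission; signal is fluorescence gain from T0 to T4 after four hours at room temperature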
Large screens that a line does not name were inactive (follow-up assays come after a bar, where shown).

Cc1cccn2c(=O)c3cc(C(=O)NCCN4CCOCC4)c(=N)n(Cc4ccc(F)cc4)c3nc12	proKLK7 act 17 | proKLK7 act conf inactive | EDANS interfere inactive
CCc1cc2c(nc1CC)CCCN2CCOC	proKLK7 act 29 | proKLK7 act conf inactive | EDANS interfere inactive
CC(C)OC(=O)CC(=O)CSc1nc2c(cc1C#N)CCCC2	proKLK7 act 20 | proKLK7 act conf 71 | EDANS interfere 77
COC(=O)c1ccccc1NC(=O)Nc1ccc2c(c1)OCO2	none
COc1ccc2nccc(C(N)=O)c2c1	proKLK7 act 13 | proKLK7 act conf 26 | EDANS interfere 26
CCOC(=O)CNC(=O)CSc1nc2ccccc2c(=O)n1-c1ccc(Cl)cc1	none
CN(C)CCCNc1oc(-c2ccc(Cl)cc2)nc1C#N	proKLK7 act 34 | proKLK7 act conf 24 | EDANS interfere 21
Cc1cc(-c2n[nH]c(=S)n2N=Cc2cccc(OCc3ccccc3)c2)n[nH]1	none
Cc1ccc(-c2nc3ncccn3c2NC(=O)Nc2ccc(OC(F)(F)F)cc2)cc1	none
CCOC(=O)COc1ccc2nsnc2c1Cl	proKLK7 act 38 | proKLK7 act conf 37 | EDANS interfere 41
CC(C)CN1C(=O)C[C@@]2(C(=O)N(C)c3ccc(NC(=O)C(C)(C)C)cc32)C1c1ccccc1 (stereo not given in full)	none
COc1cc2ccccc2cc1C(=O)OCC(=O)N1CCOCC1	proKLK7 act 15 | proKLK7 act conf 22 | EDANS interfere 19 | EDANS interf inactive
NC(=S)N/N=C/c1ccccc1OC(=O)c1cc2ccccc2oc1=O	proKLK7 act 42.5 | proKLK7 act conf 228.5 | EDANS interfere 200.4
O=C(Nc1ccccc1F)c1cc2c(s1)-c1ccccc1S(=O)(=O)C2	proKLK7 act 89 | proKLK7 act conf 60 | EDANS interfere 93
Cc1nc(Nc2ncc(C(=O)Nc3c(C)cccc3Cl)s2)cc(N2CCN(CCO)CC2)n1	none
O=C(/C=C(\Nc1ccc(F)cc1)c1ccccc1)c1ccccc1	none
CCN(CC)C(=O)O[C@H]1CC[C@@]23CCCN2C(=O)CCC[C@H]3C1	none (no result: proKLK7 act)
Cc1nc(N2CCC(C)CC2)c2c(C)c(C(=O)Nc3ccc(C)c(F)c3)sc2n1	none
CCOCCCn1c(=NC(=O)c2ccco2)c(C(=O)OCC)cc2c(=O)n3cccc(C)c3nc21	proKLK7 act 39 | proKLK7 act conf 23 | EDANS interfere 9.2 | EDANS interf inactive
COc1ccc(/C(C)=N/OCC(=O)Nc2nc3ccccc3s2)cc1OC	none
CCNc1nc(C23CC4CC(CC(C4)C2)C3)cs1	none
COc1ccc(C2C(C#N)=C(N)OC3=C2C(=O)CC(C)(C)C3)c([N+](=O)[O-])c1OC (stereo not given)	none
CC(=O)Nc1ccc(S(=O)(=O)N(CCCN2CCOCC2)Cc2cccs2)cc1	none
Cc1c(CC(=O)N2CCN(C(=O)C3COc4ccccc4O3)CC2)c(=O)oc2cc(O)ccc12 (stereo not given)	proKLK7 act 58.3 | proKLK7 act conf 74.5 | EDANS interfere 74.9
COC(=O)[C@]12C[C@H](CC(=O)NCCCCc3ccccc3)C(=O)N(Cc3ccccc3)C1=C[C@H](C(C)(C)C)O[C@@H]2C	none
CCCn1c(=NC(=O)c2ccco2)c(C(=O)OCC)cc2c(=O)n3ccccc3nc21	proKLK7 act 88.6 | proKLK7 act conf 35.0 | EDANS interfere 35.5
CCCCN(C)Cc1c(O)ccc2c(=O)c(-c3ccccc3OC)coc12	proKLK7 act 56 | proKLK7 act conf 66 | EDANS interfere 74
CCCCCOC(=O)C(C)c1c(C)[nH]c(=S)[nH]c1=O (stereo not given)	none
COc1ccccc1CN1CC(C(=O)N(C)CCOc2ccccc2)CCC1=O (stereo not given)	none
COc1ccc(N2C3=C(C(=O)CC(C)(C)C3)C(c3cnn(C)c3)C3=C2CC(C)(C)CC3=O)cc1	proKLK7 act 21.4 | proKLK7 act conf inactive | EDANS interfere inactive
CCCCOc1ccc(C(=O)NC2CCCCN(CCC)C2=O)cc1 (stereo not given)	none
CCCCCCCCNC(=O)C1CSCCS(=O)(=O)N1Cc1ccccc1 (stereo not given)	none
O=c1oc2cc(O)ccc2c2c1CCCC2	proKLK7 act 58 | proKLK7 act conf 60 | EDANS interfere 70
Cc1c(C)c2c(OCC(=O)N3CCC[C@H]3C(=O)O)cc3c(c2oc1=O)CCC(C)(C)O3	proKLK7 act 71 | proKLK7 act conf 71 | EDANS interfere 70
COc1cccc(C(=O)N[C@H](C(=O)N2CCC[C@H]2C(=O)NCCc2ccccc2Cl)C2CCCCC2)c1	none
N=c1c2c(-c3ccccc3)c(-c3ccccc3)n(Cc3ccccc3)c2ncn1C1CCOCC1	none
COC(=O)c1c(N)n(CCCN2CCOCC2)c2nc3ccccc3nc12	proKLK7 act 43.4 | proKLK7 act conf 75.0 | EDANS interfere 80.3
COc1ccc(OC)c(/C=C/C(=O)OCC(=O)NCc2ccco2)c1	proKLK7 act 22.9 | proKLK7 act conf 17.2 | EDANS interfere 13.5 | EDANS interf inactive
CCN(CC)Cc1c(O)c(Cl)cc2c(C)c(C)c(=O)oc12	proKLK7 act 58 | proKLK7 act conf 66 | EDANS interfere 83
CCOC(=O)c1cc2c(=O)n3ccccc3nc2n(Cc2ccco2)c1=NC(=O)c1ccccc1OC	none
COc1cccc(CNC(=O)[C@H]2CCCN2C(=O)[C@H]2CCCN2)c1	none
COc1ccc(-c2cn3cccnc3n2)cc1NS(=O)(=O)c1ccccc1	proKLK7 act 16 | proKLK7 act conf inactive | EDANS interfere 5.2
COc1ccc(CN2CCC(CNC(=O)NC3CCC(C)CC3)CC2)cc1 (stereo not given)	none
COC(=O)[C@]12C[C@H](CC(=O)NCC3CCCCC3)C(=O)N(Cc3cccc4ccccc34)C1=C[C@H](C(C)C)O[C@@H]2C1CC1	none
CCN1CCSc2ccc(C(=O)NCc3cccc(F)c3)cc21	proKLK7 act 15.7 | proKLK7 act conf inactive | EDANS interfere inactive
Cc1ccc2nc(-c3ccc(NC(=O)CSc4nnc(-c5cc(-c6ccc(F)cc6)n[nH]5)n4N)cc3)sc2c1	none
